# Experimental data as given in PubChem BioAssay (NCI).
# About 79,000 compounds went through this panel and 15% of them were active in at least one assay; those are over-represented in the sample as a whole. Activity calls are given as the source filed them. Cut-off read from the data, not from the text of the source: active = growth inhibition above about 70%; inactive = the rest.
# Assay: NCI Yeast Anticancer Drug Screen. Data for the mlh1 rad18 strain (AID 175)
# Details: S. cerevisiae mlh1 rad18 strain growth inhibition; at 50.0 µM; active compounds read high
# Procedure, shortened: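 Growth inhibition of the yeast strain was measured after compound exposure and expressed relative to vehicle-treated controls. The strain carries defined defects in DNA damage repair.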
row,Structure (SMILES),growth inhibition
1,Nc1ccnc(SCCCCc2ccccc2)n1,64% (inactive)
2,CC(=O)Nc1c(Nc2ccccc2)[nH]c(C)nc1=S,-9.8% (inactive)
3,CCN(CC)C(=O)CC1(O)CCCCC1,4.2% (inactive)
4,CC(O)CN1CCN(CN(CC(C)O)CC(C)O)CC1 (centres undefined),-16.4% (inactive)
5,O=c1cn[nH]c(=O)[nH]1,11.5% (inactive)
6,COc1ccc(NC(=O)C2C(=O)N(c3ccc(OC)cc3)C(=O)/C2=N\NC(N)=O)cc1 (centres undefined),-18.2% (inactive)
7,O=C1c2ccccc2-c2ccc3c4ccc5c6c(ccc(c7ccc1c2c73)c64)C(=O)c1ccccc1-5,37.5% (inactive)
8,CC(C)CCC(C)(C)COC(=O)c1ccc([N+](=O)[O-])cc1 (tested in a mixture with another compound),29.3% (inactive)
9,CCOC(=O)Cc1cc(C)c2ccccc2n1,7.45% (inactive)
10,CCOC(=O)NOC1CCCCO1 (centres undefined),4.95% (inactive)
11,O=c1cc(CC2(O)CCCCC2)c2ccccc2[nH]1,9.8% (inactive)
12,CN=NNc1ccc(C#N)cc1,5.5% (inactive)
13,Cc1c2c(n3c(nc4ccccc43)c1C#N)SCC2,-17.5% (inactive)
14,O=[N+]([O-])c1ccc(N=C/C=C/Nc2ccc([N+](=O)[O-])cc2)cc1,20.8% (inactive)
15,Cc1ccc(S(=O)(=O)N(C)c2cc(Cl)c(I)cc2Cl)cc1,5.2% (inactive)
16,CCCCCCCCCCCCCCCC(O)S(=O)(=O)O (centres undefined),-23.9% (inactive)
17,CC(C)NC(N)=O,16.4% (inactive)
18,Cn1cc(C(=O)C2CCCCC2)ccc1=O,-19.3% (inactive)
19,Cc1cc2c(=O)[nH]c(=S)[nH]c2cn1,-3.6% (inactive)
20,CCN(CC)CCNC(=O)c1ccc(C)c(OCc2ccccc2)c1[N+](=O)[O-],-19.6% (inactive)

row,Structure (SMILES),growth inhibition
1,CCCCC(=O)Nc1ccc(S(=O)(=O)O)c(N=NC2C(=O)N(c3ccccc3)N=C2C)c1 (centres undefined),15% (inactive)
2,CC1(C)CC23C4COC(=O)C2CCC1C3CC4=O (centres undefined),-21.4% (inactive)
3,CC/C(SC)=[N+](\C)[O-],4.25% (inactive)
4,CCOc1ncc(C(O)c2ccc(F)cc2)c(OCC)n1 (centres undefined),0.3% (inactive)
5,O=C1OC(/C=C/c2ccccc2)=NC/1=C\c1ccc(Cl)cc1,10.2% (inactive)
6,NC(=O)CC(N)C(N)=O (centres undefined),-3.25% (inactive)
7,COC(=O)CC1(O)C(C=C(C)C)C(C(=O)OC)C(=O)C(C(=O)OC)C1C(=O)OC (centres undefined),-1.25% (inactive)
8,CCN(CC)Cc1ccccc1COC(=O)c1cccc(Cl)c1,26.1% (inactive)
9,O=C(O)c1cccc(C(=O)O)[n+]1[O-],-10% (inactive)
10,CN(C)c1noc2c1c(=O)n(C)c(=O)n2C,14.8% (inactive)
11,COc1ccc(C(=O)CCC(=O)O)c(C)c1,5.25% (inactive)
12,CC1(N)CCC(C(C)(C)N)CC1 (centres undefined),8.8% (inactive)
13,O=C(c1ccccc1)[C@@H]1C[C@H](Sc2ccccc2)c2cc(Cl)ccc2N1,-3.5% (inactive)
14,COC(=O)C1(Cc2ccccc2)Cc2ccccc2C1,12.2% (inactive)
15,C[N+](C)(C)CCOC(=O)/C=C/c1cnc[nH]1,16.1% (inactive)
16,CC(=O)Oc1ccc[nH]c1=O,2.4% (inactive)
17,O=C1OCC2=C1C(c1ccc3c(c1)OCO3)c1cc3c(cc1O2)OCO3 (centres undefined),-16.6% (inactive)
18,Clc1ccc(CSc2ccc3nncc(SCc4ccc(Cl)cc4Cl)c3c2)c(Cl)c1,17.6% (inactive)
19,CCCC(=O)OCCOc1ccccc1,2.5% (inactive)
